# Reference: publication PMC7862700, “An all-to-all approach to the identification of sequence-specific readers for epigenetic DNA modifications on cytosine”
# Key:
# Test in all cases: DAPPL (digital affinity profiling via proximity ligation, sequencing); 10 mM Tris-HCl pH 7.5, 50 mM NaCl, 1 mM DTT, 4% glycerol, room temperature, 30 min; GST-TFs on glutathione beads, 16-mer random dsDNA library, 0.1% formaldehyde crosslink after washing; high values mean tight binding
# Details in all cases: protein: recombinant; tags: N-terminal GST; dsDNA, one strand shown
# FLI1 = target: T1, FLI1 (Homo sapiens, UniProt Q01543 1-452)
# T1 sequence: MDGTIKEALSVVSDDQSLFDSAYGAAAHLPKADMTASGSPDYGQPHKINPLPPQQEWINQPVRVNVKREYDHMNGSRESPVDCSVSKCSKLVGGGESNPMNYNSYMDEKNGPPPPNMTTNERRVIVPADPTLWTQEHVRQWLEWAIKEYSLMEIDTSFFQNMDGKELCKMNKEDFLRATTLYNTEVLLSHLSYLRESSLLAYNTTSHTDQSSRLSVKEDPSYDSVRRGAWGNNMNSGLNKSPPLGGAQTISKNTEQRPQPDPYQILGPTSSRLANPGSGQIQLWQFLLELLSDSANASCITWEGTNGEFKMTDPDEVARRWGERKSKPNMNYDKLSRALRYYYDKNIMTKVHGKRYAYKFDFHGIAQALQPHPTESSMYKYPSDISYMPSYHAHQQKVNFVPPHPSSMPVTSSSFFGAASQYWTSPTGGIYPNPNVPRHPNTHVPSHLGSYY
# Outline: (§1)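 Human transcription factors were made in yeast as GST fusions, captured on glutathione beads and barcoded with DNA. With a tag-only sample included, the pool was incubated with 200 nmole of a random double-stranded 16-mer DNA library in Tris/NaCl/DTT/glycerol buffer at room temperature for 30 min, then crosslinked with 0.1% formaldehyde after washing, ligated by proximity, amplified and sequenced. For binding signal, each hexamer's read frequency for a factor is divided by its frequency for the tag-only sample.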
# ELK1 = target: T2, ELK1 (Homo sapiens, UniProt P19419 1-428)
# T2 sequence: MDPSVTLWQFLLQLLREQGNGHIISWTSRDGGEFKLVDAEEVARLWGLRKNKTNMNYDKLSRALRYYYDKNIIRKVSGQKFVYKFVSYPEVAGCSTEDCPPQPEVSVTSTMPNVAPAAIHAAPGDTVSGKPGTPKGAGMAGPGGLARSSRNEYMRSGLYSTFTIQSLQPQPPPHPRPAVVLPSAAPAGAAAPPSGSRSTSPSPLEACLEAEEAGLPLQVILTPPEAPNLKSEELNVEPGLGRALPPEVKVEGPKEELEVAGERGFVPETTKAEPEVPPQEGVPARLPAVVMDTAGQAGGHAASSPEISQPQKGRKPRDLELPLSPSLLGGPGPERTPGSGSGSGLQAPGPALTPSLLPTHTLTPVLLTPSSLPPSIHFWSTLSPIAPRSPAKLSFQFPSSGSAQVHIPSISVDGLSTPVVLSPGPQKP
# Outline: as §1
# GABPA = target: T3, GABPA (Homo sapiens, UniProt Q06546 1-454)
# T3 sequence: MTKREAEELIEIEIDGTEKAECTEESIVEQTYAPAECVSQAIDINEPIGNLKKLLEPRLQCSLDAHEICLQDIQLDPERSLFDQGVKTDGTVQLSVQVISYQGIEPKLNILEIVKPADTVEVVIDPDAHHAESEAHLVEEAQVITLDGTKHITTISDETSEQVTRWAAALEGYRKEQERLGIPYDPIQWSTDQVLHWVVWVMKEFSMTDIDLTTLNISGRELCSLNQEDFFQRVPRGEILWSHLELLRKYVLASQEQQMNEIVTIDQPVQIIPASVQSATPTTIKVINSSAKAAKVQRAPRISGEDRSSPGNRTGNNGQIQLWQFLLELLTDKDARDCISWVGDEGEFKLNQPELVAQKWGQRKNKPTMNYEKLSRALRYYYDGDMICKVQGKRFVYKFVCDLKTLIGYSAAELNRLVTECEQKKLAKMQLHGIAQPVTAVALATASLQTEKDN
# Outline: as §1
# ERG = target: T4, ERG (Homo sapiens, UniProt P11308 1-479)
# T4 sequence: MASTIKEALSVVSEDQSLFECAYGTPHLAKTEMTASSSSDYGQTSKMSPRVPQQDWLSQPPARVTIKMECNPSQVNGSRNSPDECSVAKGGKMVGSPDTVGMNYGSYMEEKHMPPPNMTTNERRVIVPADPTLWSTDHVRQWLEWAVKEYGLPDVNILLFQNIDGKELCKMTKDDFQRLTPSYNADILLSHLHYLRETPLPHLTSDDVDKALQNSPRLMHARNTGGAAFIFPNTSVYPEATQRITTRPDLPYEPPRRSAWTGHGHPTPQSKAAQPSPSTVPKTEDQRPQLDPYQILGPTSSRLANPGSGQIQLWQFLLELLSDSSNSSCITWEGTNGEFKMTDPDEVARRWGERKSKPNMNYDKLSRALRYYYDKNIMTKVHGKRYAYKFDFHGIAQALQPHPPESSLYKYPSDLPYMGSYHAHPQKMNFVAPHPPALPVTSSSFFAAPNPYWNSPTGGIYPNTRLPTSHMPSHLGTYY
# Outline: as §1
# ELF1 = ELF1 (Homo sapiens, UniProt P32519 1-619)
# ELF1, sequence (P32519 whole entry): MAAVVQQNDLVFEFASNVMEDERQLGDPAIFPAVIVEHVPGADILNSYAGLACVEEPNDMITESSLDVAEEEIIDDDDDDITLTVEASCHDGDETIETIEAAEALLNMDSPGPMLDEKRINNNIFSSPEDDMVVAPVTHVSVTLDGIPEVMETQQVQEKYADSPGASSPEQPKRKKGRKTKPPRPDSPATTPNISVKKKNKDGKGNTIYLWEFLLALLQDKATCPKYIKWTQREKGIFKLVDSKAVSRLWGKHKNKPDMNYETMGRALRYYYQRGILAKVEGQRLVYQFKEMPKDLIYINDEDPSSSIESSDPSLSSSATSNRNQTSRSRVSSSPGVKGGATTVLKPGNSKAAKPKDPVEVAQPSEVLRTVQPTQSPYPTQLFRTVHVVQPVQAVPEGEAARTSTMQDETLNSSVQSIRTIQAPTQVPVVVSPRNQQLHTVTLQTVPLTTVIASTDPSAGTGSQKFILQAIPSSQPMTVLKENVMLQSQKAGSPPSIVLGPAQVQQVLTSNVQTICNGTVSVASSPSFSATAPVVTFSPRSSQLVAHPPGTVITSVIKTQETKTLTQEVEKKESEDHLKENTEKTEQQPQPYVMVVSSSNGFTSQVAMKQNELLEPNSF
# Outline: as §1
# EHF = target: T5, EHF (Homo sapiens, UniProt Q9NZC4 1-300)
# T5 sequence: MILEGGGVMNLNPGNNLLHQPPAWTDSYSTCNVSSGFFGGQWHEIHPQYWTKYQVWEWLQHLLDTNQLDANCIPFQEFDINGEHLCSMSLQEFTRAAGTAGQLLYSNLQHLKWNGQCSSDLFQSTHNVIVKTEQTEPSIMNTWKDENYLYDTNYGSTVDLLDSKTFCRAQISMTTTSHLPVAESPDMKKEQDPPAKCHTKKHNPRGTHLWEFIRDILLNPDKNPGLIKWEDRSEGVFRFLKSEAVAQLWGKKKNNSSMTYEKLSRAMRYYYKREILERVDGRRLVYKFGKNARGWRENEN
# Outline: as §1
# SPI1 [1] = target: SPI1 (Homo sapiens, UniProt P17947 1-270)
# Outline: as §1
# SPIB = SPIB (Homo sapiens, UniProt Q01892 1-262)
# SPIB, sequence (Q01892 whole entry): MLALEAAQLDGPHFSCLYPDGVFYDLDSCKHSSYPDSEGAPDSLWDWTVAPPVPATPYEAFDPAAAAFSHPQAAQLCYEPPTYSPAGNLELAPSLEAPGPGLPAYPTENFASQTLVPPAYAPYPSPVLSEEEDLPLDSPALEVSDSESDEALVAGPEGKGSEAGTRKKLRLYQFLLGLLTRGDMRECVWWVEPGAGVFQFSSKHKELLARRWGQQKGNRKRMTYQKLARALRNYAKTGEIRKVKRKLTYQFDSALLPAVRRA
# Outline: as §1
# ELK3 = target: T6, ELK3 (Homo sapiens, UniProt P41970 1-407)
# T6 sequence: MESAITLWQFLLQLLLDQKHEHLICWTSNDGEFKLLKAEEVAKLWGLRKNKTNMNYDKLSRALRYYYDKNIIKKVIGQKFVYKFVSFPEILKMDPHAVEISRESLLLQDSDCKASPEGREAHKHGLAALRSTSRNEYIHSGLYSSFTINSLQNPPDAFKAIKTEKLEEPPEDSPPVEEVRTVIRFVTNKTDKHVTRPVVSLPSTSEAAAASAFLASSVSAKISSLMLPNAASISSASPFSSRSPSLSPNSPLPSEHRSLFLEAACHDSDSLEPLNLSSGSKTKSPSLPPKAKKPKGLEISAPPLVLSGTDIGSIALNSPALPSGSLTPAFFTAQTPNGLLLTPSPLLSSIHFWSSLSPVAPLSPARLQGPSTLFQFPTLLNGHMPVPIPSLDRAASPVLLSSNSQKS
# Outline: as §1
# FEV = target: T7, FEV (Homo sapiens, UniProt Q99581 1-238)
# T7 sequence: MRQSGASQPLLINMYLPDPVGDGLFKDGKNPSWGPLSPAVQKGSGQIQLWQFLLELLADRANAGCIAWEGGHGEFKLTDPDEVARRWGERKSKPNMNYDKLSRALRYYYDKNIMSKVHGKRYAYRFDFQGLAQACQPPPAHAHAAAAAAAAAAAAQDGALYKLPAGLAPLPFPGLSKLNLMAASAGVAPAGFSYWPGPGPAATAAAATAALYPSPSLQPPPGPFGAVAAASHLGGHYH
# Outline: as §1
# ETV5 = ETV5 (Homo sapiens, UniProt P41161 1-510)
# ETV5, sequence (P41161 whole entry): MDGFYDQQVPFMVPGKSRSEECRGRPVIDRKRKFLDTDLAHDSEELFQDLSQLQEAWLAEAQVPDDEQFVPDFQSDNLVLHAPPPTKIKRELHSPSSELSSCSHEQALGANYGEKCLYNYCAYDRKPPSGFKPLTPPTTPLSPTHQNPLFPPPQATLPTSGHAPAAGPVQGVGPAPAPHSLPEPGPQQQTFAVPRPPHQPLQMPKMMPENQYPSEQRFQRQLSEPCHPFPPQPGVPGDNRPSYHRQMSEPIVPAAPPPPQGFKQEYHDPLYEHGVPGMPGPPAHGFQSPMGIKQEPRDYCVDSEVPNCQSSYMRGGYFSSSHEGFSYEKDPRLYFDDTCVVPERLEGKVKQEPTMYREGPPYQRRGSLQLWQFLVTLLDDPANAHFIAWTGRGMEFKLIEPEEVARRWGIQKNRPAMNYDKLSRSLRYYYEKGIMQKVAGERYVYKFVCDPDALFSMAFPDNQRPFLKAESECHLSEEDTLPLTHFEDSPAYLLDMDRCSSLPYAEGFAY
# Outline: as §1
# SPIC = target: T8, SPIC (Homo sapiens, UniProt Q8N5J4 1-248)
# T8 sequence: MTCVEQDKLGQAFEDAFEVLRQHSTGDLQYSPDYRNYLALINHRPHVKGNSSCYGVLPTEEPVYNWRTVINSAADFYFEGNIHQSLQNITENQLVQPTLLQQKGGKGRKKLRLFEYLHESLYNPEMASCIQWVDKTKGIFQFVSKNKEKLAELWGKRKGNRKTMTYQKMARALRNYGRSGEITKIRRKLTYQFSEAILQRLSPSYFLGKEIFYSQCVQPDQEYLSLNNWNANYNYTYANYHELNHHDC
# Outline: as §1
# ELF4 = ELF4 (Homo sapiens, UniProt Q99607 1-663)
# ELF4, sequence (Q99607 whole entry): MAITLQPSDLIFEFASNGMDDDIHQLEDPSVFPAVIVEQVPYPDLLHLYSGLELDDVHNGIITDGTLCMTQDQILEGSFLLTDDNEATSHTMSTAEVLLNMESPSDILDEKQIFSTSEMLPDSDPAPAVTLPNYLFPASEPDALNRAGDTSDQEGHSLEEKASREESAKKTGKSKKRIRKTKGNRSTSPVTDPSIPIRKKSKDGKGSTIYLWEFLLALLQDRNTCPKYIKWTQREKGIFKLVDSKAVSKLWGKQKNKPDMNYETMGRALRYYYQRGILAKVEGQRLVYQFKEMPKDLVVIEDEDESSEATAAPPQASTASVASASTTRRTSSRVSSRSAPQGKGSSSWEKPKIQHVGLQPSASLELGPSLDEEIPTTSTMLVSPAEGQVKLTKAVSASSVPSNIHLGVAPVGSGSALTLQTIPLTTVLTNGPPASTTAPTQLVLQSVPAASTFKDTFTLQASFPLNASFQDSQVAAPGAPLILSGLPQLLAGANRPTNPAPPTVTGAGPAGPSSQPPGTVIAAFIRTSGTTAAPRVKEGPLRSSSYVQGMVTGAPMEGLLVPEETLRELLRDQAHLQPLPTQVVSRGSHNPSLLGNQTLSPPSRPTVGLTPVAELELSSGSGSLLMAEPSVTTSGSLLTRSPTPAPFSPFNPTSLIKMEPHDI
# Outline: as §1
# ELK4 = target: T9, ELK4 (Homo sapiens, UniProt P28324-2 1-405)
# T9 sequence: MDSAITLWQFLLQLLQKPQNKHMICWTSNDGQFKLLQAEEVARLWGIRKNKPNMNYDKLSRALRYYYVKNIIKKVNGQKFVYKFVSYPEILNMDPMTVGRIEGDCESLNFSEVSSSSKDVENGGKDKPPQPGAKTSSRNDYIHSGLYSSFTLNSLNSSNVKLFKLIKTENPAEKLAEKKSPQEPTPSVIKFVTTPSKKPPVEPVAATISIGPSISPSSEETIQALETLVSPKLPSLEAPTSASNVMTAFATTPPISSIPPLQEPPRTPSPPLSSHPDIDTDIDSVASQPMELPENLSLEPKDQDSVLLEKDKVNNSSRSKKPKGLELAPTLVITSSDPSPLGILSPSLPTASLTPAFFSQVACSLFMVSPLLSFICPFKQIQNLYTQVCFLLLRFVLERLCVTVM
# Outline: as §1
# ETV2 = target: T10, ETV2 (Homo sapiens, UniProt O00321 1-342)
# T10 sequence: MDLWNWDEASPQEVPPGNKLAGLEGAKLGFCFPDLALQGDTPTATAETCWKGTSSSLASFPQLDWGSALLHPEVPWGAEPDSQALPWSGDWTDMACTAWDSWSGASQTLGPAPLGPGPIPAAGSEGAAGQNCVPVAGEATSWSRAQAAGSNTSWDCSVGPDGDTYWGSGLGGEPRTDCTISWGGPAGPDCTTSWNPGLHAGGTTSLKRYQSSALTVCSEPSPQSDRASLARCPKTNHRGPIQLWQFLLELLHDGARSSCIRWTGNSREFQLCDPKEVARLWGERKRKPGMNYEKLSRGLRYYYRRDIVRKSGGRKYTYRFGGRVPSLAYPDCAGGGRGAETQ
# Outline: as §1
# ELF3 = target: T11, ELF3 (Homo sapiens, UniProt P78545 1-371)
# T11 sequence: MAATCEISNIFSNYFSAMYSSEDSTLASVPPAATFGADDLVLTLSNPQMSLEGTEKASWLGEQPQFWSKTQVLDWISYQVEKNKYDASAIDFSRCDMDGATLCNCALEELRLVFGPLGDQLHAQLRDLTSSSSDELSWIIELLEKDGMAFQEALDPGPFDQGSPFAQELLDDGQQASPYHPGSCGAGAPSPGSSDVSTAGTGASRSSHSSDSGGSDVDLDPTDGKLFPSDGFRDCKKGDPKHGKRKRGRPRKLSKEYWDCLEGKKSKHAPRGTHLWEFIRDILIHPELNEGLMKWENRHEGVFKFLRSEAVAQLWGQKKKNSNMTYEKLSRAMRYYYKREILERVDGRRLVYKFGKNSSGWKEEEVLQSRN
# Outline: as §1
# ETV1 = ETV1 (Homo sapiens, UniProt P50549 1-477)
# ETV1, sequence (P50549 whole entry): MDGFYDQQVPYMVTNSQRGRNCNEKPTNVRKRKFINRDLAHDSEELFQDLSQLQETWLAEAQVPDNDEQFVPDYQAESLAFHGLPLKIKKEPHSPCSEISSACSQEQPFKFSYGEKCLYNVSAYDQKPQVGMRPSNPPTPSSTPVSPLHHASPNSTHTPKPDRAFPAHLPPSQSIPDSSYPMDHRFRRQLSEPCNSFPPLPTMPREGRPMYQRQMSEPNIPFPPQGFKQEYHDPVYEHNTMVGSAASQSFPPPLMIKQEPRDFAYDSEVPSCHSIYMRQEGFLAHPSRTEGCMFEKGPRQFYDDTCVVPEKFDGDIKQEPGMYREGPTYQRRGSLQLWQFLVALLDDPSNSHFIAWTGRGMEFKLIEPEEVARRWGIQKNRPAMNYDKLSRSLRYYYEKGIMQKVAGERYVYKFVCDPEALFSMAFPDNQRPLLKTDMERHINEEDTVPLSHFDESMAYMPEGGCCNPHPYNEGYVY
# Outline: as §1
# SPI1 [2] = target: SPI1 (Homo sapiens, UniProt P17947 1-270); remark: listed apart in the source
# Outline: as §1
# CRX = CRX (Homo sapiens, UniProt O43186 1-299)
# CRX, sequence (O43186 whole entry): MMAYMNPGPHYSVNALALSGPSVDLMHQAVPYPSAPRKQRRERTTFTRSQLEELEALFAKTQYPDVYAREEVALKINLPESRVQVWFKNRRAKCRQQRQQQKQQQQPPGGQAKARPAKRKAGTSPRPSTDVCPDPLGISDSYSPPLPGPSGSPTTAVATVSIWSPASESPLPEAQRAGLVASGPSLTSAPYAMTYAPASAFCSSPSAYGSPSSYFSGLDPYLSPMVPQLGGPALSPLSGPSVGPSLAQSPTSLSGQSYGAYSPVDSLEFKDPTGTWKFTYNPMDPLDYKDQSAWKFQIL
# Outline: as §1
Sequence,binding signal (FLI1),binding signal (ELK1),binding signal (GABPA),binding signal (ERG),binding signal (ELF1),binding signal (EHF),binding signal (SPI1 [1]),binding signal (SPIB),binding signal (ELK3),binding signal (FEV),binding signal (ETV5),binding signal (SPIC),binding signal (ELF4),binding signal (ELK4),binding signal (ETV2),binding signal (ELF3),binding signal (ETV1),binding signal (SPI1 [2]),binding signal (CRX)
CGGAAG,"2.85 fold enrichment (6-mer frequency, TF over GST control)","3.3 fold enrichment (6-mer frequency, TF over GST control)","2.61 fold enrichment (6-mer frequency, TF over GST control)","3.44 fold enrichment (6-mer frequency, TF over GST control)","2.8 fold enrichment (6-mer frequency, TF over GST control)","3.07 fold enrichment (6-mer frequency, TF over GST control)","3.49 fold enrichment (6-mer frequency, TF over GST control)","3.01 fold enrichment (6-mer frequency, TF over GST control)","3.41 fold enrichment (6-mer frequency, TF over GST control)","3.68 fold enrichment (6-mer frequency, TF over GST control)","3.27 fold enrichment (6-mer frequency, TF over GST control)","2.79 fold enrichment (6-mer frequency, TF over GST control)","2.61 fold enrichment (6-mer frequency, TF over GST control)","2.16 fold enrichment (6-mer frequency, TF over GST control)","2.63 fold enrichment (6-mer frequency, TF over GST control)","3.01 fold enrichment (6-mer frequency, TF over GST control)","3.2 fold enrichment (6-mer frequency, TF over GST control)",,
TACCCA,"1.01 fold enrichment (6-mer frequency, TF over GST control)","1.09 fold enrichment (6-mer frequency, TF over GST control)","1.12 fold enrichment (6-mer frequency, TF over GST control)","1.03 fold enrichment (6-mer frequency, TF over GST control)","1.07 fold enrichment (6-mer frequency, TF over GST control)","1.05 fold enrichment (6-mer frequency, TF over GST control)",,"1.1 fold enrichment (6-mer frequency, TF over GST control)","1.09 fold enrichment (6-mer frequency, TF over GST control)","1.03 fold enrichment (6-mer frequency, TF over GST control)","1.11 fold enrichment (6-mer frequency, TF over GST control)","1.08 fold enrichment (6-mer frequency, TF over GST control)","1.08 fold enrichment (6-mer frequency, TF over GST control)","1.02 fold enrichment (6-mer frequency, TF over GST control)","1.12 fold enrichment (6-mer frequency, TF over GST control)","1.18 fold enrichment (6-mer frequency, TF over GST control)","1.03 fold enrichment (6-mer frequency, TF over GST control)","1.09 fold enrichment (6-mer frequency, TF over GST control)","1.08 fold enrichment (6-mer frequency, TF over GST control)"
